The whole screen tested about 320,000 compounds, of which about 2,100 (0.66%) were called active. Not shown: some 53% with an inconclusive outcome. Calls follow the shape of the dose curve; as a rule, active = well fitted inhibition curve with a large enough effect in the signal ratio, with a control signal flat (not every such curve was filed as active); inconclusive = small, poorly fitted or top-dose-only effect, or effect the other way, or a change in a side signal; inactive = flat fitted curve, though single readings scatter; the % refers to the signal ratio. This excerpt belongs to a sample that is enriched for actives.
Potency is read from the fitted curve at half-maximal effect.

This assay is described as follows: qHTS Assay for Lipid Storage Modulators in Drosophila S3 Cells.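 As to cell number change: cells counted by Cell Tracker Red CMTPX staining in the red channel.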 To be noted: BODIPY lipid droplet fluorescence, 18-24 h, cells fed with added oleic acid; cell number change: measured here: cell count max response; series mostly up to 46.1 µM. Summed up:
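Laser-scanning cytometry quantifies lipid droplet accumulation (500–530 nm total intensity; droplet/cell object ratio) in oleic acid-fed (400 uM added) Drosophila S3 cells treated with a concentration series. 20 uM Triacsin C defined 100% inhibition.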
For orientation: Quantitative high-throughput screening tests each substance at several concentrations.
`CSc1ccc(CCNC(=O)CN2C(=O)CCSc3ccccc32)cc1`: the Potency result was “inactive” and the cell number change is 2.42%. With `O=c1oc(-c2cccc([N+](=O)[O-])c2)nc2ccccc12`, the Potency entry is “inactive” and the cell number change was 0.88%. In the same order, the values of `COCC1CCN(C(=O)c2ccc(OC)c(OC3CCN(C(C)C)CC3)c2)CC1` are “inactive” and 13.3%. In the same order, the values of `CSCC(=O)N1CCCC(N2CCN(c3cccc(C(F)(F)F)c3)CC2)C1` (stereo not given) are 13 µM (active) and 7.35%. In the same order, the values of `Cc1ccc(/C=N/NC(=O)c2ccc(C(=O)N/N=C/c3ccc(C)s3)o2)s1` are “inactive” and 10.7%. As to `COC(=O)c1ccc(C23CC4(C2)[C@H](CN(CC2CCCCC2)[C@@H]4c2ccccc2)C3c2ccccc2)cc1` (stereo not given in full), the Potency result is “inactive” and the cell number change was found to be 12.7%. `COc1cccc(-c2nc3c(c(SCC(=O)N4CCOCC4)n2)Cc2c(CO)cnc(C)c2O3)c1`: the Potency is 0.651 µM (active). For the compound `CC(=O)Nc1ccc(S(=O)(=O)N(C)CC(=O)OCC(=O)N2CCCCCC2)cc1`, the Potency result was “inactive” and the cell number change was -4.09%. In the same order, the values of `COc1ccc(NC(C)c2ccccc2)cc1` (stereo not given) are “inactive” and -5.31%.

In the case of `CCn1cc(C(=O)NCC(OC)OC)c(=O)c2cc(S(=O)(=O)N3CCOCC3)ccc21`, the Potency result was “inactive”. Turning to `CN1CCC(N2CCCC(C(=O)O)C2)CC1` (stereo not given), the Potency was 6.51 µM (active) and the cell number change was found to be 6.8%.

Take `CCCC(=O)NCCSC`: the Potency entry is “inactive” and the cell number change was determined as -17.4%. For the compound `O=C1Nc2c(c(=O)[nH]c(=O)n2-c2ccccc2)C(C(F)(F)F)(C(F)(F)F)N1`, the Potency is 25.9 µM (active) and the cell number change is -18.7%. The matching figures for `COc1ccc(N2CCN(CC(O)COc3cc(C)ccc3C)CC2)cc1` (stereo not given): “inactive” and -17%. Regarding `Cn1cccc1/C=C(/C#N)C(N)=S`, the Potency entry was “inactive” and the cell number change was 0.988%. In the same order, the values of `O=C(COC(=O)Cn1cnc2ccccc21)NCCc1ccc(Cl)cc1` are 8.2 µM (active) and 22.6%.

Turning to `C/C(=C\c1ccco1)C1Nc2cccc3cccc(c23)N1`, the Potency is 18.4 µM (active) and the cell number change was -14.8%. Regarding `O=C(CN1CCOC1=O)N1CCCC(N2CCN(c3cccc(C(F)(F)F)c3)CC2)C1` (stereo not given), the Potency entry was “inactive” and the cell number change turned out to be -10.2%. The matching figures for `CC(=O)c1ccc(CC2SC(N)=NC2=O)cc1` (stereo not given): “inactive” and -4.99%.

In the case of `O=C(NCCCN1CCCCC1)C1CCN(S(=O)(=O)N2CCC3(CC2)OCCO3)CC1`, the Potency entry is “inactive” and the cell number change amounted to -12.2%. Regarding `O=C(NNC(=O)c1ccc2ccccc2c1O)Nc1ccc(F)cc1`, the Potency result is “inactive” and the cell number change was determined as 22.7%. In the case of `COc1ccc(C)cc1S(=O)(=O)N(CC(=O)Nc1cccc([N+](=O)[O-])c1)c1cc(C)cc(C)c1`, the Potency entry is “inactive”. As for `COCCNC(=O)c1onc(CSc2nc3ccccc3[nH]2)c1C(=O)NCCOC`, the Potency result is “inactive” and the cell number change was -7.78%. As for `COc1ccc(C(=O)NCc2oc(-c3ccccc3)cc2C(=O)O)cc1`, the Potency result was “inactive” and the cell number change was -4.88%. The matching figures for `CC(C)(C)c1nc(CN2CCOCC2)cc(CN2CCOCC2)c1O`: “inactive” and 19.4%. As to `CCS(=O)(=O)N1CCN(S(=O)(=O)c2ccc(S(=O)(=O)NC3CC3)cc2)CC1`, the Potency was 6.51 µM (active) and the cell number change is 8.57%. The matching figures for `COc1cc(NC(=O)C2CC(c3c(F)cccc3Cl)=NO2)c(OC)cc1Cl` (stereo not given): “inactive” and -7.33%. Consider `Cn1c(SCC(=O)Nc2ccccc2F)nnc1-c1cccs1`, for which the Potency entry is “inactive” and the cell number change was 14.3%. In the same order, the values of `CN(C)CC(C)(C)CNS(=O)(=O)c1ccc(Cl)c(Cl)c1` are 23.1 µM (active) and -9.4%.

Take `CCOC(=O)N1CCN(C(=O)c2ccc3c(=O)n(CCc4ccccc4)c(=O)[nH]c3c2)CC1`: the Potency entry was “inactive”.

With `O=C(CCCN1C(=O)S/C(=C/c2ccccc2)C1=S)Nc1ccc(C(=O)O)cc1`, the Potency result was “inactive” and the cell number change turned out to be 10.3%.

Regarding `COc1cccc(NC(=O)c2ccc3nc(C)sc3c2)c1`, the Potency result was “inactive” and the cell number change turned out to be 0.275%.

On to `CCCS(=O)(=O)c1nc(S(=O)(=O)c2ccc(C)cc2)c(N2CCC3(CC2)OCCO3)s1`, for which the Potency entry is “inactive” and the cell number change is -26.8%. In the same order, the values of `COCCCn1c(C(=O)N2CCOCC2)cc2c(=O)n3ccccc3nc21` are “inactive” and 17.7%.

For the compound `Oc1ccccc1N1CCN(c2ncnc3scc(-c4ccccc4)c23)CC1`, the Potency was 0.92 µM (active) and the cell number change was -12.6%. As to `CCOc1ccccc1C(=O)Nc1ccc(S(=O)(=O)Nc2nccc(C)n2)cc1`, the Potency result is “inactive” and the cell number change was -4.06%. The matching figures for `O=C(O)c1ccc(N=Nc2c(O)[nH]c3ccc(Br)cc23)cc1`: “inactive” and 13.1%. The matching figures for `COc1ccc(CCNC(=O)CCCN2C(=O)c3ccccc3C2=O)cc1OC`: “inactive” and 10.1%. The matching figures for `COc1ccc(-n2c(=S)[nH]c3cc(C(=O)NCc4ccccc4)ccc3c2=O)c(OC)c1`: “inactive” and 8.56%. As for `Cc1cccc(NC(=O)CSc2nc3[nH]ncc3c(=O)[nH]2)c1C`, the Potency entry was “inactive” and the cell number change was 6.95%.

For `COc1ccc(OC)c(C(=O)COC(=O)C(CCSC)NC(=O)COc2ccccc2)c1` (stereo not given), the Potency entry was “inactive”.

With `COc1ccc(C2CC(c3cccs3)=NN2C(=O)COC(=O)C2CCCCC2)cc1OC` (stereo not given), the Potency entry was “inactive”. As for `OC1(c2ccccc2F)CCN(Cc2nnc(-c3ccccc3)o2)CC1`, the Potency result is “inactive” and the cell number change was -15%. In the same order, the values of `COCCCn1c(C(=O)N2CC(C)OC(C)C2)cc2c(=O)n3cccc(C)c3nc21` (stereo not given) are “inactive” and 0.298%.

As for `Cc1cc(C)cc(N(CC(=O)NC2CCCCC2)C(=O)c2csnn2)c1`, the Potency was 6.51 µM (active) and the cell number change came to 3.85%. On to `O=C(c1ccccc1Cl)N1CCC(c2nc3c(nnn3Cc3ccco3)c(=O)[nH]2)CC1`, for which the Potency result is “inactive” and the cell number change was -9.84%.

For the compound `COc1cccc(/C=C/C(=O)OCC(=O)Nc2cc(C(F)(F)F)ccc2Cl)c1`, the Potency entry was “inactive” and the cell number change came to 1.22%. As to `COc1ccc(CC(=O)N/N=C(\C)CC(=O)Nc2ccc3c(c2)OCCO3)cc1OC`, the Potency result is “inactive” and the cell number change was -9.52%. As to `Cc1ccccc1S(=O)(=O)Cc1ccc(C(=O)NC2CCCCC2C)o1` (stereo not given), the Potency result was “inactive”. Consider `CC(C)(C)c1cc(CN2CCC(O)CC2)cc(C(C)(C)C)c1O`, for which the Potency result was “inactive” and the cell number change is 12.8%.

Take `COc1ccc(Oc2coc3c(CN4CCOCC4)c(O)ccc3c2=O)cc1`: the Potency entry was “inactive” and the cell number change was determined as 10.6%.

As to `CCC(C)(C)n1nnnc1C(c1cc2cc(C)cc(C)c2[nH]c1=O)N1CCCC1` (stereo not given), the Potency entry was “inactive” and the cell number change is 6.4%. For the compound `COc1ccccc1NC(=O)/C(C#N)=C/c1cccnc1`, the Potency result was “inactive” and the cell number change is 14.4%. In the same order, the values of `CC1CCCCN1C(=O)CSc1nnc2c(n1)[nH]c1ccc(F)cc12` (stereo not given) are “inactive” and 8.7%. The matching figures for `CCOc1ccccc1OCCCNCc1ccccc1`: “inactive” and 2.07%. As for `O=C(CSCC(=O)NCc1ccco1)NCc1ccco1`, the Potency is 6.51 µM (active) and the cell number change is 16.7%. In the same order, the values of `O=C(CNc1cccc2ccccc12)N/N=C/c1ccc([N+](=O)[O-])o1` are 16.4 µM (active) and -25.8%.

For the compound `CCOC(=O)c1sc(NC(C)=O)nc1C`, the Potency result was “inactive”.

`CCC(Sc1nc2ccccc2c(=O)[nH]1)C(=O)O` (stereo not given): the Potency entry was “inactive” and the cell number change was found to be -2.97%. The matching figures for `COc1ccccc1-c1nn(-c2ccccc2)cc1C(=O)N1CCc2ccccc2C1`: 2.06 µM (active) and -17.2%.

As to `COc1ccccc1C1=Nn2c(COc3ccccc3)nnc2SC1`, the Potency entry was “inactive” and the cell number change was found to be 23.6%. As for `Cc1nc(Nc2ccccc2Br)c2nnn(Cc3ccccc3)c2n1`, the Potency entry was “inactive” and the cell number change amounted to 8.19%. The matching figures for `CCCCNC(=O)C1CCCN1C(=O)NC1CCCCC1` (stereo not given): “inactive” and 9.73%. Turning to `CCOCC(=O)N1CCCC(C(=O)OCC)C1` (stereo not given), the Potency is 18.4 µM (active) and the cell number change is -14.8%.

As for `CCc1ccc(CNC(=O)C2CCN(S(=O)(=O)N3CCC4(CC3)OCCO4)CC2)cc1`, the Potency entry was “inactive” and the cell number change was found to be 0.101%. The matching figures for `COC(=O)c1ccc(CSc2nc3ccc(S(=O)(=O)N4CCOCC4)cc3[nH]2)cc1`: “inactive” and 1.16%.

For `COCCOCC(=O)Nc1ccc(S(=O)(=O)Nc2cc(C)nc(C)n2)cc1`, the Potency entry is “inactive” and the cell number change was 21.3%. As to `COc1ccccc1CN1CCCCCC1`, the Potency result was “inactive” and the cell number change is 10.4%. In the case of `N#Cc1ccccc1OCC(=O)Nc1ccc2c(c1)OCCCO2`, the Potency entry was “inactive” and the cell number change turned out to be 0.833%. Regarding `Cc1ccc(CNC(=O)/C=C/C(=O)O)cc1`, the Potency result is “inactive” and the cell number change is 15%. The matching figures for `C#CCOC(=O)C[N+](C)(C)CC=C`: “inactive” and 12.5%. The matching figures for `O=C(c1cccc2ccccc12)N1CCCCC1`: 8.2 µM (active) and -5.25%. In the same order, the values of `Cc1ccc(NC(=O)CCC(=O)OCCCC(F)(F)C(F)(F)F)cc1` are “inactive” and -12.9%. As for `CN1CCN(Cc2nc(N)nc(Nc3ccc4c(c3)OCCO4)n2)CC1`, the Potency result is “inactive” and the cell number change stood at -0.153%. `O=C(Nc1ccc(F)cc1)/C(=C1/CCCCCN1)[N+](=O)[O-]`: the Potency result was “inactive” and the cell number change was 18.2%. For `CCc1cc2c(=O)c(-c3nc4ccccc4n3C)c(C)oc2c(CN2CCOCC2)c1O`, the Potency result is “inactive”.

In the case of `CN1CCN(C(c2cccnc2)c2ccc3cccnc3c2O)CC1` (stereo not given), the Potency result is “inactive” and the cell number change is 8.11%.

Take `Cc1ccc(NC(=O)COc2coc(CN3CCc4ccccc4C3)cc2=O)c(C)c1`: the outcome is “inactive [at 0.0737 µM]”.

Turning to `CCOC(=O)c1sc2nc(C)nc(SCC(=O)NC(C)CCc3ccccc3)c2c1C` (stereo not given), the Potency entry is “inactive”. `Cc1ccc(-c2csc3ncnc(SCC(=O)NCc4ccc5c(c4)OCO5)c23)cc1`: the Potency entry was “inactive” and the cell number change is -1.52%. The matching figures for `COC(=O)c1ccc(NC(=O)CCNS(=O)(=O)c2cccc3nonc23)cc1`: “inactive” and 6.69%.

Regarding `O=c1c(Cc2c(F)cccc2Cl)c(O)ccn1CCc1ccccn1`, the Potency was 14.1 µM (active) and the cell number change is -22%. Regarding `COCc1nnc(NS(=O)(=O)c2ccc(C)cc2)s1`, the Potency result is “inactive” and the cell number change was determined as -2.98%.

As for `O=C(Nc1ccc(Cl)cc1)Nc1ccon1`, the Potency entry was “inactive” and the cell number change was found to be 28.2%. With `O=S(=O)(NCc1cccnc1)c1ccc(Br)c2ccccc12`, the Potency result was “inactive” and the cell number change is 10.4%. Take `Cc1ccccc1NS(=O)(=O)c1ccc(OCC(=O)NCc2ccccn2)cc1`: the Potency entry was “inactive” and the cell number change was 6.59%.

Turning to `O=C1/C(=C/c2ccccc2)SC(=S)N1CCCC(=O)N1CCCCC1CCO` (stereo not given), the Potency is 18.4 µM (active) and the cell number change was 5.19%. In the same order, the values of `COc1ccc(S(=O)(=O)N2CCN(CC(=O)NCCc3cccs3)CC2)cc1` are “inactive” and -24.5%. The matching figures for `CCOC(=O)C(C)(C)NS(=O)(=O)c1ccc(Cl)c([N+](=O)[O-])c1`: 20.6 µM (active) and -25%. In the same order, the values of `O=C1C2CC=C(Cl)CC2C(=O)N1CCC[n+]1cccc2ccccc21` (stereo not given) are “inactive” and -1.42%.

For `O=C(NN=C1CCCC1)c1ccccc1[N+](=O)[O-]`, the Potency entry was “inactive” and the cell number change is 7.42%. The matching figures for `O=C(NC(Cc1ccccc1)C(=O)O)/C(=C/c1ccco1)NC(=O)c1cccc([N+](=O)[O-])c1` (stereo not given): “inactive” and -0.0963%. The matching figures for `CCN(CC)CCNC(=O)c1ccccc1N`: 23.1 µM (active) and -10.7%.
